# Source: PubChem BioAssay (Tox21)
# Active and inactive are the calls of the source. Calls come from the whole dose curve; as a rule, active = well fitted curve in the direction sought with a large enough effect in the repeat runs; inconclusive = weak or mixed curves; inactive = flat fitted curve, though single readings scatter.
# Assay: qHTS assay to test for compound auto fluorescence at 535 nm (green) in HepG2 cells (AID 720675)
# Conditions: green autofluorescence 485/535 nm, 1 h; series mostly up to 91.3 µM
row,Compound,outcome
1,CC(C)c1ccc(S(=O)(=O)O)cc1,inactive
2,O=C(O)CCCCCCCCCCC(=O)O,inactive
3,CCN(CC)CCCC(C)Nc1ccnc2cc(Cl)ccc12 (stereo not drawn),inactive
4,C#C[C@]1(O)CC[C@H]2[C@@H]3CCC4=CC(=O)CC[C@@H]4[C@H]3CC[C@@]21C,inactive
5,CC(=O)CC(=O)Nc1ccccc1,inactive
6,O=C(Oc1ccccc1)c1ccccc1,inactive
7,Cc1ccc2oc(=O)ccc2c1,inactive
8,CC(c1cc2ccccc2s1)N(O)C(N)=O (stereo not drawn),inactive
9,CCCCC(CC)COC(=O)C(C#N)=C(c1ccccc1)c1ccccc1 (stereo not drawn),inactive
10,CCN(CC)c1ccc(C(=O)c2ccccc2C(=O)O)c(O)c1,inactive
11,OCc1cccnc1,inactive
12,CCc1ccc(CCOc2ccc(CC3SC(=O)NC3=O)cc2)nc1 (stereo not drawn),inactive
13,COc1ccc2cc([C@H](C)C(=O)O)ccc2c1,inactive
14,CC1=CCC2CC1C2(C)C (stereo not drawn),inactive
15,COS(C)(=O)=O,inactive

# Assay: qHTS assay to test for compound auto fluorescence at 460 nm (blue) in HEK293 cells (AID 720678)
# Conditions: blue autofluorescence 405/460 nm; series mostly up to 91.3 µM
# How it was run: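 Blue read-out at excitation 405 nm and emission 460 nm follows overnight compound exposure of HEK293 cells at 37C in 5% CO2. Activity is given as auto fluorescence equivalency to triamterene.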
row,Compound,outcome
1,O=C(O)c1cc(C(=O)O)cc(S(=O)(=O)O)c1,inactive
2,CC1CCC(C(C)C)C(O)C1 (stereo not drawn),inactive
3,CCCCCCCCC/C=C/CC1CC(=O)OC1=O (stereo not drawn),inactive
4,CCCCCC1=CCCC1=O,inactive
5,O=C(O)c1ccccc1C(c1ccc(O)cc1)c1ccc(O)cc1,inactive
6,CCCCC(CC)COC(=O)CCCCC(=O)OCC(CC)CCCC (stereo not drawn),inactive
7,COCCCOc1ccnc(CS(=O)c2nc3ccccc3[nH]2)c1C (stereo not drawn),inactive
8,CCCCCC/C(C=O)=C\c1ccccc1,inactive
9,O=C(O)CCCC[C@@H]1SC[C@@H]2NC(=O)N[C@@H]21,inactive
10,C=C(C)C(=O)Nc1ccc(Cl)c(Cl)c1,inactive
11,Cc1cccnc1,inactive
12,CC[C@H](C)C(=O)O[C@H]1C[C@@H](C)C=C2C=C[C@H](C)[C@H](CC[C@@H]3C[C@@H](O)CC(=O)O3)[C@H]21,inactive
13,NNc1nncc2ccccc12,inactive
14,O=[N+]([O-])c1ccc(/C=C/c2ccc([N+](=O)[O-])cc2S(=O)(=O)O)c(S(=O)(=O)O)c1,inactive
15,CCCSc1ccc2nc(NC(=O)OC)[nH]c2c1,inactive
16,CC(=O)Nc1ccccc1,inactive
17,Cc1occc(=O)c1O,inactive
18,CC1=CC(=O)NS(=O)(=O)O1,inactive
19,OCC(CO)(CBr)CBr,inactive
20,CCCCCCCCCCCCOCCO,inactive

row,Compound,outcome
1,O=C(O)[C@H](O)[C@@H](O)[C@H](O)[C@H](O)CO,inactive
2,COc1ccc(NC(C)=O)cc1N,inactive
3,CCCCCOC(C)=O,inactive
4,OC[C@H]1O[C@@](CO)(O[C@H]2O[C@H](CO)[C@@H](O)[C@H](O)[C@H]2O)[C@@H](O)[C@@H]1O,inactive
5,CC(C)c1ccc(S(=O)(=O)O)cc1,inactive
6,O=C(O)CCCCCCCCCCC(=O)O,inactive
7,CCN(CC)CCCC(C)Nc1ccnc2cc(Cl)ccc12 (stereo not drawn),inactive
8,C#C[C@]1(O)CC[C@H]2[C@@H]3CCC4=CC(=O)CC[C@@H]4[C@H]3CC[C@@]21C,inactive
9,CC(=O)CC(=O)Nc1ccccc1,inactive
10,O=C(Oc1ccccc1)c1ccccc1,inactive
11,Cc1ccc2oc(=O)ccc2c1,inactive
12,CC(c1cc2ccccc2s1)N(O)C(N)=O (stereo not drawn),inactive
13,CCCCC(CC)COC(=O)C(C#N)=C(c1ccccc1)c1ccccc1 (stereo not drawn),inactive
14,CCN(CC)c1ccc(C(=O)c2ccccc2C(=O)O)c(O)c1,inactive
15,OCc1cccnc1,inactive
16,CCc1ccc(CCOc2ccc(CC3SC(=O)NC3=O)cc2)nc1 (stereo not drawn),inactive
17,COc1ccc2cc([C@H](C)C(=O)O)ccc2c1,inactive
18,CC1=CCC2CC1C2(C)C (stereo not drawn),inactive
19,COS(C)(=O)=O,inactive

# Assay: qHTS assay to test for compound auto fluorescence at 590 nm (red) in HEK293 cells (AID 720679)
# Conditions: red autofluorescence 540/590 nm; series mostly up to 91.3 µM
# How it was run: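 Red channel, Ex/Em 540/590nm; signal expressed as equivalency to Rose Bengal sodium. HEK293, 2,000 cells/well, 10% dialyzed FBS; 23 nL compound pinned after 4-5 hr attachment; overnight 37C/5% CO2 before reading.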
row,Compound,outcome
1,O=C(O)c1cc(C(=O)O)cc(S(=O)(=O)O)c1,inactive
2,CC1CCC(C(C)C)C(O)C1 (stereo not drawn),inactive
3,O=C(O)c1ccccc1C(c1ccc(O)cc1)c1ccc(O)cc1,inactive
4,CCCCC(CC)COC(=O)CCCCC(=O)OCC(CC)CCCC (stereo not drawn),inactive
5,COCCCOc1ccnc(CS(=O)c2nc3ccccc3[nH]2)c1C (stereo not drawn),inactive
6,C=C(C)C(=O)Nc1ccc(Cl)c(Cl)c1,inactive
7,Cc1cccnc1,inactive
8,CCCSc1ccc2nc(NC(=O)OC)[nH]c2c1,inactive
9,CC(=O)Nc1ccccc1,inactive
10,OCC(CO)(CBr)CBr,inactive
11,CCCCCCCCCCCCOCCO,inactive
12,O=C(O)[C@H](O)[C@@H](O)[C@H](O)[C@H](O)CO,inactive
13,COc1ccc(NC(C)=O)cc1N,inactive
14,CCCCCOC(C)=O,inactive
15,CC(C)c1ccc(S(=O)(=O)O)cc1,inactive
16,CCN(CC)CCCC(C)Nc1ccnc2cc(Cl)ccc12 (stereo not drawn),inactive
17,C#C[C@]1(O)CC[C@H]2[C@@H]3CCC4=CC(=O)CC[C@@H]4[C@H]3CC[C@@]21C,inactive
18,CC(=O)CC(=O)Nc1ccccc1,inactive
19,CC(c1cc2ccccc2s1)N(O)C(N)=O (stereo not drawn),inactive
20,OCc1cccnc1,inactive
21,CCc1ccc(CCOc2ccc(CC3SC(=O)NC3=O)cc2)nc1 (stereo not drawn),inactive
22,COc1ccc2cc([C@H](C)C(=O)O)ccc2c1,inactive
23,CC1=CCC2CC1C2(C)C (stereo not drawn),inactive
24,COS(C)(=O)=O,inactive
